From PubChem BioAssay (NCI) come the findings set out here.

Assay [1] can be described thus: NCI Yeast Anticancer Drug Screen. Data for the rad50 strain (AID 155).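 Note: 0% = growth of vehicle-only cultures of the same strain.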 As to conditions: S. cerevisiae rad50 strain growth inhibition; at 50.0 µM; active compounds read high. The gist of the method:
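Vehicle-treated cultures provide the reference for the growth inhibition reported for compound-exposed, repair-deficient yeast.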

A short description of assay [2]: NCI Yeast Anticancer Drug Screen. Data for the mec2-1 strain (AID 157). As to conditions: S. cerevisiae mec2-1 strain, at 50.0 µM, active compounds read high. The gist of the method: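 Using mec2-1 yeast: add compound, measure growth, express inhibition versus vehicle-treated cultures.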
Assay [3] is described as follows: NCI Yeast Anticancer Drug Screen. Data for the sgs1 mgt1 strain (AID 161).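 Note: 0% = growth of cultures given vehicle only.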 As to conditions: S. cerevisiae sgs1 mgt1 strain, at 50.0 µM, active compounds read high. A digest of the protocol: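 Yeast cells carrying a defined DNA-repair defect were exposed to test compounds. Growth inhibition was measured relative to vehicle-treated controls.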
Assay [4] is described as follows: NCI Yeast Anticancer Drug Screen. Data for the cln2 rad14 strain (AID 165).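 Note: 0% = growth equal to vehicle treated cultures.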 As to conditions: S. cerevisiae cln2 rad14 strain, at 50.0 µM, active compounds read high. The gist of the method:
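Yeast strain cln2 rad14, bearing defects in cell cycle control and DNA repair, serves as the test system; values reflect growth inhibition compared with vehicle.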

Assay [5] is described as follows: NCI Yeast Anticancer Drug Screen. Data for the bub3 strain (AID 167). As to conditions: S. cerevisiae bub3 mutant strain, at 50.0 µM, active compounds read high. The gist of the method: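 Mutant yeast screening strain plus compound; vehicle-treated cultures serve as the 0% inhibition reference.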
A short description of assay [6]: NCI Yeast Anticancer Drug Screen. Data for the mlh1 rad18 strain (AID 175). The settings on record: S. cerevisiae mlh1 rad18 strain growth inhibition; at 50.0 µM; active compounds read high. A digest of the protocol: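 Steps: expose repair-defective yeast to compound; measure growth; express inhibition against vehicle-treated controls.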

Molecules are shown by their SMILES. About 79,000 compounds went through this panel and 15% of them were active in at least one assay; those are over-represented in the sample as a whole. A number with no mark means an inactive call. Activity calls are given as the source filed them. Cut-off read from the data, not from the text of the source: active = growth inhibition above about 70%; inactive = the rest.

With `CC(C)(C)NC(=O)Oc1ccc2ccccc2c1`, the growth inhibition in assay [1] is 1.75%; in assay [2], -14.6%; in assay [3], -6%; in assay [4], -84.9%; in assay [5], 10.3%; in assay [6], -15.7%.

As to `CN(/N=C1\C(=O)Nc2ccccc21)c1ccccc1`, the growth inhibition in assay [1] was 4.65%; in assay [2] it was -3.15%; in assay [3], 13.6%; in assay [4], -37.9%; in assay [5], 3.85%; in assay [6], 17.6%.

As to `COc1ccc(NC(=O)NCc2ccc(C)c(C)c2)cc1`, the growth inhibition in assay [1] is -0.8%; in assay [2], 38.8%; in assay [3], 22.3%; in assay [4], -3.05%; in assay [5] it was 20.1%; in assay [6], 35%.

Regarding `Nc1ccc(CCc2ccc3ccccc3n2)cc1`, the growth inhibition was 33.2% in assay [1]; -9.25% in assay [2]; 15.9% in assay [3]; 7.9% in assay [4]; -16.2% in assay [5]; 33.5% in assay [6].

As to `CCC1(C)OCC(C)(C)C(C(C)C)O1` (stereo not given), the growth inhibition in assay [1] is -13.7%; in assay [2], 3%; in assay [3] it was -17.4%; in assay [4] it was -62.5%; in assay [5] it was -39.6%; in assay [6] it was -14.6%.

For the compound `O=S1(=O)CS/C(=N/C(=S)N(Cc2ccccc2)Cc2ccccc2)N1c1ccccc1`, the growth inhibition is 43% in assay [1]; 14% in assay [2]; 35.1% in assay [3]; 24.8% in assay [4]; -3.85% in assay [5]; 29.6% in assay [6].

`COc1ccc2c3c([nH]c2c1)C(C)N(S(=O)(=O)c1ccccc1)CC3` (stereo not given): the growth inhibition in assay [1] was -8.1%; in assay [2], -0.9%; in assay [3], -2.65%; in assay [4], -4.9%; in assay [5], 8.45%; in assay [6], 5.7%.

Take `O=C(O)c1c(O)c(O)cc2ccccc12`: the growth inhibition was 24.1% in assay [1]; -17.8% in assay [2]; -13.4% in assay [3]; -51.5% in assay [4]; 25.6% in assay [5]; 23.4% in assay [6].

For `CSC12CC3C(=O)C=C[C@@H](O)[C@@H]3N1C(=O)C1(SC)CC3C(=O)C=C[C@@H](O)[C@@H]3N1C2=O` (stereo not given in full), the growth inhibition was 64.3% in assay [1]; 78.2% (active) in assay [2]; 85.1% (active) in assay [3]; 39.8% in assay [4]; 72.8% (active) in assay [5]; 65.2% in assay [6].

With `CC1(C)CCCC/C1=N\Nc1ccc([N+](=O)[O-])cc1[N+](=O)[O-]`, the growth inhibition in assay [1] was -29.2%; in assay [2], 5.2%; in assay [3], -2.8%; in assay [4] it was -22.2%; in assay [5] it was 1.1%; in assay [6], 22.1%.

As for `NS(=O)(=O)c1ccc(NC2(C(=O)O)CCCC2)cc1`, the growth inhibition was -18.4% in assay [1]; -9.3% in assay [2]; -0.9% in assay [3]; -9.4% in assay [4]; -38.5% in assay [5]; -21.5% in assay [6].

As for `N#Cc1c(-c2ccc(Cl)cc2)c(C#N)c(=O)n(NS(=O)(=O)c2ccccc2)c1O`, the growth inhibition was 17.5% in assay [1]; 46.9% in assay [2]; 41.7% in assay [3]; 48% in assay [4]; 47% in assay [5]; 50.2% in assay [6].

Consider `COc1cc(C2CC=CCC2C(=O)O)cc(OC)c1OC` (stereo not given), for which the growth inhibition in assay [1] was -13.6%; in assay [2], 2.4%; in assay [3], -0.65%; in assay [4], 7.95%; in assay [5] it was -0.25%; in assay [6] it was 0.9%.

As to `COc1ccc(C(=O)OC2CCCC2)cc1`, the growth inhibition is 45.8% in assay [1]; 6.95% in assay [2]; 39.5% in assay [3]; -9.5% in assay [4]; 9.6% in assay [5]; 24.7% in assay [6].

For `CN1CCC(CN)(c2ccccc2)CC1`, the growth inhibition was 14.1% in assay [1]; 14.9% in assay [2]; 0.35% in assay [3]; -6.5% in assay [4]; 9.7% in assay [5]; 11.3% in assay [6].

Take `Cc1[nH]c(=S)[nH]c(=O)c1CCC(C)C`: the growth inhibition is 9.5% in assay [1]; 14.8% in assay [2]; 14.1% in assay [3]; 52.1% in assay [4]; 37.8% in assay [5]; 6.5% in assay [6].

Take `CC(=O)Nc1ccc(C2CC(c3ccc([N+](=O)[O-])cc3)=Nc3ccccc3S2)cc1` (stereo not given): the growth inhibition in assay [1] is 32.8%; in assay [2], 24.6%; in assay [3], 34.1%; in assay [4], 17.6%; in assay [5], 13.9%; in assay [6], 49.9%.

In the case of `CC(C)NC(=O)c1ccccc1Sc1ccccc1CN(C)C(C)C`, the growth inhibition in assay [1] was -11.3%; in assay [2], 5.5%; in assay [3], 7.1%; in assay [4] it was 6.55%; in assay [5], 8.9%; in assay [6], 6.75%.

Regarding `CC1=NC2(CCCCC2)N(Cl)C(=O)C1SC#N` (stereo not given), the growth inhibition is -45.2% in assay [1]; -72.3% in assay [2]; -23.8% in assay [3]; -27.6% in assay [4]; -13.8% in assay [5]; -27.4% in assay [6].

As to `CCc1ccc(C(=O)O)o1`, the growth inhibition was -9% in assay [1]; -12.1% in assay [2]; -7.35% in assay [3]; 7.8% in assay [4]; 12.7% in assay [5]; 12.3% in assay [6].
